Hits are enriched below; roughly 3.5% of the tested compounds scored in any of these assays.
MITF primary: blocks human microphthalmia-associated transcription factor | AlphaScreen MITF homodimerization, bead proximity signal | inhibition, % at 2.6 µM | 650,000 compounds, 0.91% hits; in the data active means inhibition above about 50%
Target sequence (O75030 whole entry, looked up): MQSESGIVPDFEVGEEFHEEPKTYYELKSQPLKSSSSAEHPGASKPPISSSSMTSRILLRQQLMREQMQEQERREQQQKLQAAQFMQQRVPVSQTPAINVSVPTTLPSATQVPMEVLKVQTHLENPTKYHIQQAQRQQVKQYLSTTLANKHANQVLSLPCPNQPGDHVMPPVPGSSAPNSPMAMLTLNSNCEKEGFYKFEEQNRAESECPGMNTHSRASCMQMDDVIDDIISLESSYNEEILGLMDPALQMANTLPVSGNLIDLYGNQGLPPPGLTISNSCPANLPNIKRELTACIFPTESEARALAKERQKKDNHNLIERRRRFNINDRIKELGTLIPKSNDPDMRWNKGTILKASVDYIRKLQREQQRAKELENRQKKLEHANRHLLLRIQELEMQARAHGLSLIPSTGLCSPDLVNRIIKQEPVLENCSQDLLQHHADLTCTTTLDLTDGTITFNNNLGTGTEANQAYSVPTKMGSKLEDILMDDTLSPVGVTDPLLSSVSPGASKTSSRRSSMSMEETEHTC
FBW7 activator: human FBW7 E3 ligase activation, primary screen | Q969H0 | AlphaScreen FBW7–phospho-cyclin E peptide binding, activator screen | normalized activity (activation), % at 26.1 µM | 650,000 compounds, 0.13% hits | AID 1259310; in the data active means normalized activity above about 1.9%;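 further: purified mutant Fbw7 with reduced substrate affinity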
GPR151 activ: activators of human GPR151. 650,000 compounds, 1% hits. activation, % at 11.2 µM. PathHunter beta-arrestin GPR151 cells, luminescence; in the data active means activation above about 4.9%
TEAD-YAP block: TEAD-YAP interaction inhibition; HEK-TIYL cells, TEAD-Gal4/YAP UAS-luciferase luminescence; inhibition, % at 9.12 µM; 640,000 compounds, 1.4% hits; AID 1259422; in the data active means inhibition above about 32%
Of the large screens only hits and unclear results are named; the others gave an inactive call.

Cn1cnc([N+](=O)[O-])c1S(=O)CC#N (stereo unspecified)	TEAD-YAP block 55.5
C=CCN1C(=O)/C(=C\c2cc(Cl)c(O)c(Cl)c2)C(=O)NC1=S	none
CCOC(=O)C1CCN(C(=O)c2cccn3c(=O)c4cc(Cl)ccc4nc23)CC1	none
CC1=C(C(=O)OCCc2ccccc2)C(c2cccc(Cl)c2)NC(=O)N1 (stereo unspecified)	none
CC(=O)CSc1ccc(-c2nc3cc(C)c(C)cc3[nH]2)cn1	TEAD-YAP block 81
NCC(=O)N1CCC(C(=O)Nc2nc3ccc(-c4ccncc4)cc3s2)CC1	TEAD-YAP block 37.9
Cn1cc(-c2ccnc(NC(=O)Cc3ccc4c(c3)OCO4)c2)cn1	TEAD-YAP block 34
CCC(=O)NC(c1ccccc1)c1cc([N+](=O)[O-])c2cccnc2c1O (stereo unspecified)	MITF primary 84
c1ccc(Nc2nc(Nc3nccc4ccccc34)nc3c2ncn3-c2ccsc2)cc1	none
COc1cccc(-c2nc3cnccn3c2NCc2cccs2)c1OC	none
Cc1ccc(-c2cc(C(=O)N/N=C/c3cc(Br)ccc3O)n[nH]2)o1	TEAD-YAP block 45
COc1ccc(/C=C/c2nc3cc([N+](=O)[O-])ccc3s2)cc1O	none
COc1cc(C(=O)Nc2nc3c(OC)ccc(Cl)c3s2)cc(OC)c1OC	none
Nn1cnnc1N/N=C/c1ccc(O)c(O)c1	MITF primary 88
N=c1sc2c(n1CC(=O)c1ccc(Cl)cc1)CCCC2	TEAD-YAP block 36.6
CC(C)c1ccc2oc(-c3ccc(N)cc3)nc2c1	TEAD-YAP block 80
CC(C)n1c(O)c(N=NC(=O)Cc2csc(N3CCOCC3)n2)c2ccccc21	TEAD-YAP block 82
Cc1sc(N2CCOCC2)nc1-c1cc(Br)ccc1O	none
COc1ccc(-n2nc(C(=O)Nc3cc(Cl)ccc3OC)c3ccccc3c2=O)c(OC)c1	none
O=C1CSC(c2ccccc2[N+](=O)[O-])N1c1ccccc1F (stereo unspecified)	none
CCc1ccc(/C(C)=N/N=C(N)N)cc1	TEAD-YAP block 35
O=C1C(N2CCCCC2)=C(N2CCOCC2)C(=O)c2ccccc21	none
CC(=C/c1ccccc1)/C=N/n1c(-c2ccncc2)n[nH]c1=S	TEAD-YAP block 39
COc1ccc(OC)c(NC2=C(Cl)C(=O)N(Cc3ccccc3)C2=O)c1	none
COc1ccc2cc(-c3nc4ccccc4[nH]3)c(=Nc3ccc(C(N)=O)cc3)oc2c1	TEAD-YAP block 66
CCCOC(=O)c1cccc(NC(=O)COc2ccc(Br)cc2)c1	none
COc1cccc(C2=NN3C(C2)c2cccc(OC)c2OC32CCCCC2)c1 (stereo unspecified)	TEAD-YAP block 36.1
CCCn1c(/C=N/Nc2nc3ccccc3[nH]2)nc2ccccc21	none
COc1ccc(-c2nc(NC3CC3)c3ncn(-c4ccccc4)c3n2)cn1	TEAD-YAP block 47.6
Cc1nc(C)c2c(=O)cc(-c3ccccc3)[nH]c2n1	TEAD-YAP block 52.2
COc1ccc(-c2nc3n(n2)C(c2ccc(O)cc2)C(C(N)=O)=C(C)N3)cc1 (stereo unspecified)	none
COc1cccc(C2NC(=O)NC(C)=C2C(=O)Nc2ccc(F)cc2)c1OC (stereo unspecified)	TEAD-YAP block 42.5
O=C(O)c1cc(NS(=O)(=O)c2ccc(Cl)c(C(=O)O)c2)ccc1O	MITF primary 81
COc1ccc(N2C(=O)/C(=C/c3ccc(OCC(=O)O)cc3)NC2=S)cc1	none
c1ccc(-n2cnc3c(NC4CC4)nc(Nc4ccccn4)nc32)cc1	TEAD-YAP block 47.0
O=C(O)CCCn1c(O)c(C2=c3cc(Br)ccc3=NC2=O)sc1=S	none
O=C(COc1ccc(CO)cc1Br)Nc1ccccc1	TEAD-YAP block 54.6
C(=N\Nc1nnc2c(n1)[nH]c1ccccc12)/c1ccccn1	TEAD-YAP block 56
CCC(C)(C)C(=O)Nc1ccc(S(=O)(=O)N2CCC(C)CC2)cc1	FBW7 activator 2.2
CC(=O)Nc1nc(-c2ccc(Cl)cc2Cl)cs1	TEAD-YAP block 50
Nc1ccc2nc(/C=C/c3nc4ccc(N)cc4[nH]3)[nH]c2c1	none
CCOCCCNC1CCN(c2nc(C)c3cc(OC)ccc3n2)CC1	TEAD-YAP block 48.7
NS(=O)(=O)c1ccc(N/N=C/c2ccccc2Br)c([N+](=O)[O-])c1	none
COc1ccc(S(=O)(=O)Cc2ccccc2)cc1N	none
CC(=O)N1CCc2c(sc(NC(=O)c3ccc(C)cc3)c2C#N)C1	TEAD-YAP block 39
COc1cccc(C2=NN3C(C2)c2cccc(OC)c2OC3c2cccc(OC)c2)c1 (stereo unspecified)	TEAD-YAP block 37.6
COc1ccc(-n2nc(C(=O)N(C)c3ccc(C(C)C)cc3)c3ccccc3c2=O)c(OC)c1	none
